Experimental data: PubChem BioAssay
Where “and” joins values, the source holds several entries; their conditions need not be identical. Equal entries are not always repeated. For some assays here: Results with a measured potency or affinity are listed apart. Calls of active or inactive are those of the source.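 How the source made its calls, unless noted: active means normalized viability below 100% at a tested concentration; inactive means the rest.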

How the values were obtained:
[1] = compounds altering circadian rhythm period length – cell-based, LOPAC library, luminescence reporter (AID 2774; call rule not given here;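 further: values are relative to mean of DMSO wells on each plate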); details: circadian reporter cells, at 7 µM, actives lie on both sides
[2] = system: Hepatitis C virus NS3 helicase; experiment: blockers of NS3h binding to ssDNA – biochemical, fluorescence polarization, LOPAC1280 library, primary screen (AID 687035; in the data active means inhibition above about 37%); details: Purified HCV NS3 helicase, Cy5-dT15 ssDNA binding fluorescence polarization; stronger effect = higher value; concentration not given here
[3] = compounds altering Cy5-DNA-NS3h complex signal – biochemical, LOPAC1280, artefact control for HCV NS3 helicase inhibitor project (AID 687037; call rule not given here); details: Cy5-DNA-NS3h complex fluorescence interference counterscreen
[4] = biological target: 6-phosphogluconate dehydrogenase, decarboxylating (Homo sapiens) (UniProt P52209); experiment: inhibition of human phosphogluconate dehydrogenase – biochemical, recombinant enzyme, NADPH absorbance, primary screen (AID 1159550;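 active means at least 20% inhibition of 6-phosphogluconate dehydrogenase activity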); details: recombinant 6PGD, NADPH absorbance 341 nm; at 10 µM; stronger effect = higher value
[5] = EMT-state selective cytotoxicity in co-culture – imaging, PC-3E GFP, TEM4-18 mCherry, primary screen (AID 1345086;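 active means compounds killing one labelled cell type while sparing the other, by normalised counts and ratio limits, not self-fluorescent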;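 on all read-outs here: cells exposed to compound for 72 h before imaging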;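 on red/green cell ratio (normalised): normalised mesenchymal count divided by normalised epithelial count so high means epithelial killing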); details: PC-3E GFP / TEM4-18 mCherry co-culture, imaging cell counts, at 1 µM; for red/green cell ratio (normalised): actives lie on both sides, counts scaled to control wells, 1 = unselective
[6] = viability loss with induced miR-34 in A549 – imaging, A549 dox-inducible miR-34, nuclei and caspase counts, primary screen (AID 1347080;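 active means compounds whose cell count with miR-34 switched on is under 0.7 times the count with it off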); details: A549 miR-34 inducible, Hoechst nuclei count, 48 h
[7] = blockers of cellular phospholipid synthesis – cell-based, LOPAC library, screen 4, primary screen (AID 1347384; call rule not given here); details: animal cells, phospholipid biosynthesis inhibition screen; at 10 µM
[8] = MELAS cybrid and Rieske KO viability enhancers – cell-based, MELAS cybrids, Rieske KO mouse fibroblasts, CellTiter-Glo, primary screen (AID 1508586;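 active means mean z-score across replicates of 1.96 or higher in either the MELAS or the Rieske mutant cell line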;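 further: z relative to plate mean and SD of compound and empty wells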); details: low glucose
[9] = drug combination growth inhibition, ovarian cancer – cell-based, oncology-focused library, rucaparib conditional, profiling panel (AID 1508598); details: patient-derived ovarian cancer cells, CellTiter-Glo viability, 144 h, stronger effect = lower value
[10] = biological target: Mitogen-activated protein kinase 7 (Homo sapiens) (UniProt Q13164); experiment: Gal4-ERK5 driven luciferase induction – cell-based, HTS, primary screen (AID 1508626;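 active means luciferase signal above three times the same-plate solvent-only control wells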;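 further: luciferase driven by Gal4-ERK5 fusion binding five Gal4 sites before minimal TATA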); details: HeLa Gal4-ERK5 transactivation, 18 h, at 5 µM, stronger effect = higher value
[11] = galactose survival enhancers in mitochondrial complex I cybrids – cell-based, galactose medium, ATP luminescence, primary screen (AID 1645843;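 active means z-score of at least 1.8 in each of two replicates, scored against plate mean and spread of sample wells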;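 further: positive z means more ATP and so rescue of galactose-driven cybrid death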); details: complex I mutant cybrid cells, 72 h, stronger effect = higher value
[12] = blockers of polyQ-driven CASP3 activation – cell-based (AID 1583); details: polyglutamine-induced caspase-3 activation, cell assay; stronger effect = higher value;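 tested at 10 µM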
[13] = yeast 75Q aggregation reduction – 75Q-TubU reporter (AID 1593); details: Yeast 75Q polyglutamine aggregation reporter
[14] = restoration of touch response, mutant HTT neurons – whole organism, C. elegans mechanosensory neurons, N-terminal huntingtin (AID 1599); details: C. elegans polyQ-huntingtin mechanosensory neurons, stronger effect = higher value
[15] = blockers of cytochrome c efflux from mitochondria – biochemical, purified mitochondria (AID 1603); details: stronger effect = lower value;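 further: mouse liver mitochondria challenged with calcium chloride; signal normalized to the plate average as 100%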
[16] = polyglutamine aggregate formation blockers (AID 1604); details: polyglutamine-induced protein aggregation inhibition assay; stronger effect = higher value; tested at 2.5 µM
[17] = glutamate transport activators, MN-1 cells, MN-1 cell line (AID 1612); details: MN-1 motor neuron cells, stronger effect = higher value;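 further: tested at 1 µM final; 0% = mean of DMSO vehicle wells on each plate; positive means more glutamate uptake than control and negative means less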
[18] = GFP-Q80 aggregate reduction, neuronal-like cells, cell-based, NGF-treated PC12, GFPQ80 (AID 1614); details: PC12 NGF-treated GFP-polyQ80 inclusion reduction;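 further: lower means fewer inclusions and 0 means no inclusions at all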
[19] = 75Q-TubH aggregate inhibition, S. cerevisiae, yeast (AID 1616); details: S. cerevisiae 75Q-TubH polyglutamine aggregation suppression; stronger effect = higher value
[20] = P. berghei load reduction in hepatocytes – cell-based, HepG2, luciferase luminescence, HepG2 viability, primary screen (AID 624349; in the data active means parasite load remaining mostly below about 12%, no sharp cut-off; inactive means mostly above about 10%;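 further: 100% = mean of DMSO negative control wells on the same plate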); details: P. berghei liver stage in HepG2, luciferase luminescence, concentration not given here; parasite load remaining: stronger effect = lower value; viability: measured here: HepG2 viability without parasites
[21] = measured here: epithelial PC-3E GFP cell survival
[22] = measured here: mesenchymal TEM4-18 mCherry cell survival
[23] = stronger effect = lower value, cell number ratio, induced over uninduced
[24] = measured here: relative caspase fold change +Dox/-Dox
[25] = measured here: total cells with miR-34 induction, stronger effect = lower value
[26] = measured here: total cells without miR-34 induction
[27] = MELAS cybrid survival, CellTiter-Glo 48 h, stronger effect = higher value
[28] = Rieske KO mouse fibroblast survival, CellTiter-Glo 72 h
[29] = at 0.000305 µM, OCI-C5x cells, with rucaparib 10 µM, 100% = cells with rucaparib alone
[30] = at 0.000305 µM, OCI-C5x cells, without rucaparib
[31] = at 0.000305 µM, OCI-P5x cells, with rucaparib 20 µM, 100% = cells with rucaparib alone
[32] = at 0.000305 µM, OCI-P5x cells, without rucaparib
[33] = at 0.00122 µM, OCI-C5x cells, with rucaparib 10 µM, 100% = cells with rucaparib alone
[34] = at 0.00122 µM, OCI-C5x cells, without rucaparib
[35] = at 0.00122 µM, OCI-P5x cells, with rucaparib 20 µM, 100% = cells with rucaparib alone
[36] = at 0.00122 µM, OCI-P5x cells, without rucaparib
[37] = at 0.00488 µM, OCI-C5x cells, with rucaparib 10 µM, 100% = cells with rucaparib alone
[38] = at 0.00488 µM, OCI-C5x cells, without rucaparib
[39] = at 0.00488 µM, OCI-P5x cells, with rucaparib 20 µM, 100% = cells with rucaparib alone
[40] = at 0.00488 µM, OCI-P5x cells, without rucaparib
[41] = at 0.0195 µM, OCI-C5x cells, with rucaparib 10 µM, 100% = cells with rucaparib alone
[42] = at 0.0195 µM, OCI-C5x cells, without rucaparib
[43] = at 0.0195 µM, OCI-P5x cells, with rucaparib 20 µM, 100% = cells with rucaparib alone
[44] = at 0.0195 µM, OCI-P5x cells, without rucaparib
[45] = at 0.0781 µM, OCI-C5x cells, with rucaparib 10 µM, 100% = cells with rucaparib alone
[46] = at 0.0781 µM, OCI-C5x cells, without rucaparib
[47] = at 0.0781 µM, OCI-P5x cells, with rucaparib 20 µM, 100% = cells with rucaparib alone
[48] = at 0.0781 µM, OCI-P5x cells, without rucaparib
[49] = at 0.313 µM, OCI-C5x cells, with rucaparib 10 µM, 100% = cells with rucaparib alone
[50] = at 0.313 µM, OCI-C5x cells, without rucaparib
[51] = at 0.313 µM, OCI-P5x cells, with rucaparib 20 µM, 100% = cells with rucaparib alone
[52] = at 0.313 µM, OCI-P5x cells, without rucaparib
[53] = at 1.25 µM, OCI-C5x cells, with rucaparib 10 µM, 100% = cells with rucaparib alone
[54] = at 1.25 µM, OCI-C5x cells, without rucaparib
[55] = at 1.25 µM, OCI-P5x cells, with rucaparib 20 µM, 100% = cells with rucaparib alone
[56] = at 1.25 µM, OCI-P5x cells, without rucaparib
[57] = at 5 µM, OCI-C5x cells, with rucaparib 10 µM, 100% = cells with rucaparib alone
[58] = at 5 µM, OCI-C5x cells, without rucaparib
[59] = at 5 µM, OCI-P5x cells, with rucaparib 20 µM, 100% = cells with rucaparib alone
[60] = at 5 µM, OCI-P5x cells, without rucaparib

Mitogen-activated protein kinase 7 (Homo sapiens), sequence (Q13164 whole entry, looked up, the tested form may be a part): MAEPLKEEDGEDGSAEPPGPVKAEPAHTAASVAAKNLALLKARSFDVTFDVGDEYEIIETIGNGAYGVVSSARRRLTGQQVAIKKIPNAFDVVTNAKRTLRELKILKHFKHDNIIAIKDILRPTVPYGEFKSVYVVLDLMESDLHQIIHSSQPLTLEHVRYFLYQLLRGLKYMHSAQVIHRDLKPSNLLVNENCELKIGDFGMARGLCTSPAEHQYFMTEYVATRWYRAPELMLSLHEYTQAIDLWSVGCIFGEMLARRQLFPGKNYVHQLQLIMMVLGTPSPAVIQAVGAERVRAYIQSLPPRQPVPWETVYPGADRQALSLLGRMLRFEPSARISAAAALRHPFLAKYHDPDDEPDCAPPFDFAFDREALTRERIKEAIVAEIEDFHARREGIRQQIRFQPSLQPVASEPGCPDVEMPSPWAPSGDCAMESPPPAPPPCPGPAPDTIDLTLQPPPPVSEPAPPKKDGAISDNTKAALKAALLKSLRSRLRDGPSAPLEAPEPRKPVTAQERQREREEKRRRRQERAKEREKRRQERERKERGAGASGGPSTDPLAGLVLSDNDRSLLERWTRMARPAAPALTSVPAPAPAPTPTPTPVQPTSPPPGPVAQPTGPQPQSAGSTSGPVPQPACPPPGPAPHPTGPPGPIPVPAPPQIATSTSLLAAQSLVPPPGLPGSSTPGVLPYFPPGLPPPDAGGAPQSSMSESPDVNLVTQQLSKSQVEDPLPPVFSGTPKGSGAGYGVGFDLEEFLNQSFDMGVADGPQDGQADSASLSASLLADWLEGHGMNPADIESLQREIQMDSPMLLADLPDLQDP
6-phosphogluconate dehydrogenase, decarboxylating (Homo sapiens), sequence (P52209 whole entry, looked up): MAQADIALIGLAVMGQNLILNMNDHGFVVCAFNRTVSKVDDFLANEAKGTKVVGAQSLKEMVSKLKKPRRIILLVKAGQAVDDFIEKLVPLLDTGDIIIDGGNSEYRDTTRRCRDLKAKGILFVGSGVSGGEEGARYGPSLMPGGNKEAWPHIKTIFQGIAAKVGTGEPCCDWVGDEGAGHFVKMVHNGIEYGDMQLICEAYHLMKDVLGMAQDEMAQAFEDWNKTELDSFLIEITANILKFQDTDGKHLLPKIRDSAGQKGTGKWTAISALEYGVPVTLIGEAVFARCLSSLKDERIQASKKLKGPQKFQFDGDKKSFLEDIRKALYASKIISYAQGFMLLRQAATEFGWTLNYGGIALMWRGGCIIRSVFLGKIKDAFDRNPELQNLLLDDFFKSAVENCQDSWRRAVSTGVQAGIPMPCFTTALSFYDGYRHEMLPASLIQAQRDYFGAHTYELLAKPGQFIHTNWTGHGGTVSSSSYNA

O=C(CCc1ccc(O)cc1)c1c(O)cc(O)cc1O
inactive: period change [1] 0.135 h | inhibition [2] -4% | fluorescence ratio (interference) [3] 1 | inhibition [4] 4.36% | red/green cell ratio (normalised) [5] 1.14 | fold change [6, 23] 1 and 0.951 | outcome [7] | z-score [8, 27] -0.355 | viability [9, 29] 108% | viability [9, 30] 119% | viability [9, 33] 115% | viability [9, 34] 108% | viability [9, 37] 122% | viability [9, 38] 115% | viability [9, 39] 103% | viability [9, 40] 104% | viability [9, 41] 110% | viability [9, 42] 123% | viability [9, 43] 104% | viability [9, 44] 110% | viability [9, 45] 116% | viability [9, 46] 121% | viability [9, 47] 104% | viability [9, 48] 109% | viability [9, 49] 115% | viability [9, 50] 117% | viability [9, 51] 109% | viability [9, 52] 113% | viability [9, 53] 105% | viability [9, 54] 125% | viability [9, 56] 110% | viability [9, 57] 109% | viability [9, 58] 132% | viability [9, 59] 108% | viability [9, 60] 111% | luciferase signal [10] 60 AU | z-score [11] 1.71
1.21 and 0.641: fold change [6, 24]
active: viability [9, 31] 96.8% | viability [9, 32] 97% | viability [9, 35] 95.8% | viability [9, 36] 99.2% | viability [9, 55] 97.8%
10100 and 9910: cell count [6, 25]
10100 and 10400: cell count [6, 26]
1.08: normalised cell number [5, 22]
0.95: normalised cell number [5, 21]
0.489: z-score [8, 28]

OCc1ccccc1O[C@@H]1O[C@H](CO)[C@@H](O)[C@H](O)[C@H]1O
2.93: fold change [6, 24]
1.3: aggregation suppression score [19]
12100: cell count [6, 25]
1.23: score [13]
2: inclusion score [18]
inactive: parasite load remaining [20] 107% and 32.5% | inhibition [4] 16.9% | red/green cell ratio (normalised) [5] 0.91 | fold change [6, 23] 0.934 | luciferase signal [10] 72 AU
-13.2: rescue above control [14]
0.94: cytochrome c release ratio [15]
-10.9%: inhibition [12]
66.8% and 91.3%: viability [20]
25.2%: inhibition of aggregation [16]
0.63: normalised cell number [5, 21]
-4.1%: glutamate uptake change [17]
13000: cell count [6, 26]
0.57: normalised cell number [5, 22]

Cc1cc(O)c2c(c1)C(=O)c1cccc(O)c1C2=O
1.02: normalised cell number [5, 22]
0.889: fold change [6, 24]
10900: cell count [6, 26]
0.99: normalised cell number [5, 21]
inactive: inhibition [4] 2.69% | red/green cell ratio (normalised) [5] 1.03 | fold change [6, 23] 0.938 | z-score [8, 27] -0.322 | viability [9, 29] 120% | viability [9, 30] 106% | viability [9, 33] 115% | viability [9, 34] 113% | viability [9, 37] 117% | viability [9, 38] 112% | viability [9, 40] 102% | viability [9, 41] 115% | viability [9, 42] 103% | viability [9, 43] 104% | viability [9, 44] 104% | viability [9, 45] 112% | viability [9, 46] 113% | viability [9, 47] 105% | viability [9, 48] 107% | viability [9, 49] 102% | viability [9, 50] 104% | viability [9, 51] 101% | viability [9, 52] 109% | viability [9, 53] 114% | viability [9, 54] 118% | viability [9, 55] 111% | viability [9, 56] 109% | viability [9, 57] 121% | viability [9, 58] 114% | viability [9, 60] 108% | luciferase signal [10] 64 AU
0.837: z-score [8, 28]
active: viability [9, 31] 93.2% | viability [9, 32] 92.5% | viability [9, 35] 92.4% | viability [9, 36] 95.7% | viability [9, 39] 94.8% | viability [9, 59] 97.2%
10200: cell count [6, 25]
